Results as given in PubChem BioAssay AID720650 (Broad Institute, 2013).
A number with no mark means an inactive call. The source made the active and inactive calls. The rule behind the calls is not given here.

Assay: Biochemical counterscreen for C difficile toxins, absence of UDPG, inhibitor dose response (AID 720650)
Conditions: series mostly up to 19.5 µM

SMILES | AC50
CC[C@H](C)[C@H]1CNC(=S)N1CC1CCN(CCCC2CCCC2)CC1 | inactive
CC(=O)Nc1ccccc1O | 18.4 µM (active)
CC(C)CN1CCN(CC#Cc2ccccc2)CC1CCO (stereo unspecified) | inactive
O=C(c1ccc2c(c1)N(Cc1ccccc1)C(=O)c1ccccc1S2)N1CCCC1 | 16.2 µM (active)
CC1(C)O[C@@H]2[C@H](O1)[C@@H](COS(=O)(=O)O)O[C@H]2n1c(=S)[nH]c2c(=O)[nH]c(N)nc21 | inactive
Cn1ncc(Br)c1C(=O)N/N=C/c1cccc(OC2CSC2)c1 | inactive
NS(=O)(=O)c1ccc(CCNC(=O)c2ccc(CS(=O)(=O)c3ccc(Br)cc3)o2)cc1 | inactive
CC(=O)N1CC[C@@H]2[C@@H](CO)Nc3ccc(-c4ccccc4)cc3[C@@H]21 | 11.5 µM (active)
O=[N+]([O-])c1ccc(S(=O)(=O)Nc2nc(-c3ccccc3)cs2)cc1 | inactive
Nc1cc(N)cc(C(=O)OCC(=O)Nc2cc(S(=O)(=O)N3CCCCC3)ccc2Cl)c1 | inactive
COc1ccc(C2=NS(=O)(=O)N(C)C(C(=O)NCc3ccc4c(c3)OCO4)=C2)cc1 | inactive
CC(=O)Oc1ccc2nc(/C=C/c3ccccc3)oc(=O)c2c1 | inactive
COc1cccc(/C=C/c2onc(C)c2S(=O)(=O)N2CCC(C(=O)NC3CCCCCC3)CC2)c1 | inactive
COc1cc(/C=C/C(=O)OCC(=O)N(C)Cc2ccccc2)ccc1O | inactive
O=C1c2c(O)ccc(O)c2C(=O)c2c(NCCNCCO)ccc(NCCNCCO)c21 | 17.5 µM (active)
CC(=O)N(C)C[C@@H]1Oc2cc(/C=C/c3ccccc3)ccc2S(=O)(=O)N([C@H](C)CO)C[C@@H]1C | > 39 µM
